Data on 8 compounds can be found in PubChem BioAssay (Tox21).

The nature of assay [1]: qHTS assay to identify small molecule agonists of the vitamin D receptor (VDR) signaling pathway - cell viability counter screen (AID 743224). Also: nearly all actives have a fitted effect of over 50% in size. Also: potency is read from the fitted curve at half-maximal effect. Put shortly: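 Here cell health was gauged by luminescent ATP detection (CellTiter-Glo, 30 min RT) in VDR-bla cells that had been incubated with test compounds for 16 h at 37C and 5% CO2.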
Assay [2] can be described thus: qHTS assay to identify small molecule antagonists of the vitamin D receptor (VDR) signaling pathway - cell viability counter screen (AID 743225). Also: nearly all actives have a fitted effect of over 50% in size. Also: potency is read from the fitted curve at half-maximal effect. The gist of the method:
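Cells (VDR-UAS-bla HEK 293T) are plated, rested 4 h at 37C, dosed with compound and 3 nM final 1-alpha,25-dihydroxy vitamin D3, and incubated 16 h. Viability is taken from CellTiter-Glo luminescence in the reporter wells.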
(In general: In qHTS, concentration-response curves come from the screen itself.)

Assay [3] is described as follows: qHTS assay to identify small molecule agonists of the NFkB signaling pathway - cell viability counter screen (AID 1159515; calls by dose curve; also: nearly all actives have a fitted effect of over 55% in size; also: potency is read from the fitted curve at half-maximal effect). Put shortly: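 5 hr compound treatment of NFkB-bla ME-180 cells (2,000/well, seeded overnight beforehand), followed by reporter substrate for 1.5 hr. CellTiter-Glo added afterward; luminescence after 30 min RT.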
Assay [4] is described as follows: qHTS assay to identify small molecule agonists of the endoplasmic reticulum stress response signaling pathway - cell viability counter screen (AID 1159517; calls by dose curve; also: nearly all actives have a fitted effect of over 50% in size; also: potency is read from the fitted curve at half-maximal effect). Put shortly: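 CellTiter-Glo was added to wells already read for beta-lactamase FRET, and luminescence was recorded 30 min later. Cells: ESRE-bla HeLa, 1,500 per well, compound exposure 5 hr at 37 C.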
A short description of assay [5]: qHTS assay to identify small molecule antagonists of the retinoid-related orphan receptor gamma (ROR-gamma) signaling pathway - cell viability counter screen (AID 1159520). Also: nearly all actives have a fitted effect of over 50% in size. Also: potency is read from the fitted curve at half-maximal effect. The gist of the method:
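Tet-on ROR gamma CHO cells (1,000/well) were plated 4 hr, given compounds in DMSO for 2 hr at 37 C, then induced with 1 uM final doxycycline for 16 hr. Viability was read as ATP by CellTiter-Glo luminescence after 30 min.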

For assay [6], the target named is Nuclear receptor ROR-gamma (Homo sapiens) (UniProt P51449). Description: qHTS assay to identify small molecule antagonists of the retinoid-related orphan receptor gamma (ROR-gamma) signaling pathway (AID 1159521; also: nearly all actives have a fitted effect of over 50% in size; also: potency is read from the fitted curve at half-maximal effect). Put shortly: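 RORγ antagonism is scored from reduced reporter luminescence in Tet-on CHO cells. Induction used 1 uM final doxycycline hyclate for 16 h at 37 C, following a 2 h compound exposure.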

Assay [7] in a line: qHTS assay to identify small molecule agonists of the AP-1 signaling pathway - cell viability counter screen (AID 1159525; calls by dose curve; also: nearly all actives have a fitted effect of over 55% in size; also: potency is read from the fitted curve at half-maximal effect). The gist of the method: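 ME-180 AP-1-bla, 2500 cells/well, Opti-MEM + 0.5% dialyzed FBS; overnight 37 °C; cpd 15-pt titration, 5 h 37 °C; CellTiter-Glo 30 min RT; luminescence read; normalised to TOAB and DMSO controls.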
Assay [8] can be described thus: qHTS assay to identify small molecule agonists of the AP-1 signaling pathway (AID 1159526; calls by dose curve).
Assay [9] in a line: qHTS assay to identify small molecule agonists of the RXR signaling pathway - cell viability counter screen (AID 1159529). Also: nearly all actives have a fitted effect of over 50% in size. Also: potency is read from the fitted curve at half-maximal effect. Put shortly:
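Cell viability is measured by CellTiter-Glo luminescence, 30 min at room temperature, in wells already read for beta-lactamase. Engineered HEK 293T cells (RXR-alpha-UAS-bla) are dosed 16 hr at 37 C. Tetraoctyl ammonium bromide serves as positive control.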

Assay [10] in a line: qHTS assay to identify small molecule antagonists of the retinoid acid receptor (RAR) signaling pathway - cell viability counter screen (AID 1159551). Also: nearly all actives have a fitted effect of over 35% in size. Also: potency is read from the fitted curve at half-maximal effect. The gist of the method: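 Seed C3RL4 cells; next day add compound, then retinol to 1 uM final; incubate 6 h at 37 C; add CellTiter-Glo; read luminescence after 30 min at RT.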
Assay [11] in a line: qHTS assay to identify small molecule antagonists of the retinoic acid receptor (RAR) signaling pathway (AID 1159552; also: nearly all actives have a fitted effect of over 50% in size; also: potency is read from the fitted curve at half-maximal effect). The gist of the method: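 Quantitative HTS in C3RL4 RARE-luciferase reporter cells. Compounds were added with 1 uM (final) retinol; luminescence was read after 6 hr.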
Assay [12] is described as follows: qHTS assay to identify small molecule agonists of the retinoic acid receptor (RAR) signaling pathway (AID 1159553). Particulars: C3RL4 RARE luciferase reporter, agonist, 6 h; activation: at 73.3 µM (top of the series) unless noted. The gist of the method: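 Activation of retinol signaling was monitored via a RARE luciferase reporter in C3RL4 cells. After 6 hr compound treatment at 37 C, detection reagent was added for 30 min at room temperature before luminescence reading.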

“And” between values parts separate entries of the source, which are not always exact repeats. Identical values can stand only once. Inconclusive results are not listed. The source holds several records for some structures; these can differ, active in one and inactive in another. The source made the active and inactive calls. Unless noted, calls follow the shape of the dose curve; as a rule, active = well fitted curve in the direction sought with a large enough effect in the repeat runs; inconclusive = weak or mixed curves; inactive = no such curve, though single readings can be large; an effect the other way counts as inactive or inconclusive.

On to `O=C(c1ccc(O)c(O)c1)c1ccc(O)cc1O`, for which the Potency result in assay [1], in assay [2], in assay [3], in assay [4], in assay [5] and in [7] was “inactive” throughout. For the same compound, the Potency entry in assay [8], in assay [9], in assay [10] and in assay [11] was “inactive” in each case. In addition, the Potency in assay [6] was 21.6 µM (active).
As for `CCOC(=O)Cn1cccc1-c1nc(-c2ccc(OC)cc2)c(-c2ccc(OC)cc2)s1`, the Potency entry in assay [1], in [2], in [3], in assay [4], in assay [5] and in assay [6] was “inactive” each time. Further, the Potency result in assay [7], in assay [8], in [9], in [10], in assay [11] and in assay [12] was “inactive” each time.
Turning to `CCCCC(CC)CN1CN(CC(CC)CCCC)CC(C)(N)C1` (stereo not given), the Potency in [1] is 29.8 µM (active); in assay [3], 26.8 µM (active); in assay [4] it was 21.3 µM (active); in assay [5], 26.6 µM (active). Besides, the Potency result in [2], in assay [6], in [7], in [8], in assay [9] and in assay [10] was “inactive” each time. Besides, the Potency result in assay [11] and in [12] was “inactive” throughout.
As to `CCCCCCCCCCCCCC[N+](C)(C)C`, the Potency was 26.6 µM (active) and 19.5 µM (active) in [1]; 26.6 µM (active) and 6.16 µM (active) and 23.9 µM (active) in assay [2]; 54.9 µM (active) in assay [3]; 37.6 µM (active) and 34.6 µM (active) and 23.9 µM (active) in assay [4]; 61.1 µM (active) in assay [5]; 11.8 µM (active) and 24.3 µM (active) and 11.9 µM (active) in assay [6]. The Potency in assay [7] was 42.2 µM (active) and 48.9 µM (active) and inactive; in assay [9], 10.6 µM (active) and 15.5 µM (active) and 21.3 µM (active); in [10], 61.1 µM (active) and inactive. The Potency entry in assay [12] was “inactive”.
Take `O=C(/C=C/c1ccccc1)OC/C=C/c1ccccc1`: the Potency entry in assay [1], in [2], in assay [3], in assay [4], in assay [6] and in assay [7] was “inactive” throughout. The Potency result in assay [8], in assay [9], in assay [10] and in assay [11] was “inactive” throughout. Also, in [5], the Potency was 54.5 µM (active).
For `CN(C)c1ccc(C(=C2C=CC(=[N+](C)C)C=C2)c2ccc(N(C)C)cc2)cc1`, the Potency is 4.87 µM (active) and 4.9 µM (active) and 11.9 µM (active) in assay [1]; 9.72 µM (active) and 21.9 µM (active) and 19 µM (active) in assay [2]; 24.4 µM (active) in assay [3]; 12.3 µM (active) and 9.52 µM (active) in [4]; 6.08 µM (active) and 13.7 µM (active) and 5.31 µM (active) in [5]; 1.36 µM (active) and 1.54 µM (active) and 2.66 µM (active) in [6]. Besides, the Potency in [10] is 17.1 µM (active) and 27.3 µM (active) and 23.7 µM (active); in assay [11], 7.66 µM (active) and 2.17 µM (active) and 3.76 µM (active).
For `C#CC1(O)CC[C@H]2[C@@H]3CCC4=CCCC[C@@H]4[C@H]3CC[C@@]21C` (stereo not given in full), the Potency in assay [1] was 49 µM (active) and 23.7 µM (active); in assay [2] it was 21.3 µM (active); in [3], 13.4 µM (active); in [4], 49 µM (active) and 10.7 µM (active); in assay [5] it was 61.1 µM (active) and 26.6 µM (active); in [6], 43.3 µM (active) and 23.7 µM (active). Further, the Potency in assay [7] was 43.6 µM (active) and 15.1 µM (active); in assay [10] it was 54.5 µM (active) and 26.6 µM (active); in [11], 48.6 µM (active) and 23.7 µM (active). Besides, the Potency result in assay [12] was “inactive”.
As for `CCCCOC(=O)CC`, the Potency result in [1], in assay [2], in assay [3], in assay [4], in assay [5] and in [6] was “inactive” throughout. The Potency entry in [7], in assay [8], in [9], in assay [10] and in assay [12] was “inactive” each time.
